Source: ChEMBL document CHEMBL2218924, “A broad activity screen in support of a chemogenomic map for kinase signalling research and drug discovery” (Biochem J, 2013)

Key:
[1] = target: T1, Ephrin type-B receptor 1 (Homo sapiens) (UniProt P54762); details: at 10 µM
T1 sequence (whole entry): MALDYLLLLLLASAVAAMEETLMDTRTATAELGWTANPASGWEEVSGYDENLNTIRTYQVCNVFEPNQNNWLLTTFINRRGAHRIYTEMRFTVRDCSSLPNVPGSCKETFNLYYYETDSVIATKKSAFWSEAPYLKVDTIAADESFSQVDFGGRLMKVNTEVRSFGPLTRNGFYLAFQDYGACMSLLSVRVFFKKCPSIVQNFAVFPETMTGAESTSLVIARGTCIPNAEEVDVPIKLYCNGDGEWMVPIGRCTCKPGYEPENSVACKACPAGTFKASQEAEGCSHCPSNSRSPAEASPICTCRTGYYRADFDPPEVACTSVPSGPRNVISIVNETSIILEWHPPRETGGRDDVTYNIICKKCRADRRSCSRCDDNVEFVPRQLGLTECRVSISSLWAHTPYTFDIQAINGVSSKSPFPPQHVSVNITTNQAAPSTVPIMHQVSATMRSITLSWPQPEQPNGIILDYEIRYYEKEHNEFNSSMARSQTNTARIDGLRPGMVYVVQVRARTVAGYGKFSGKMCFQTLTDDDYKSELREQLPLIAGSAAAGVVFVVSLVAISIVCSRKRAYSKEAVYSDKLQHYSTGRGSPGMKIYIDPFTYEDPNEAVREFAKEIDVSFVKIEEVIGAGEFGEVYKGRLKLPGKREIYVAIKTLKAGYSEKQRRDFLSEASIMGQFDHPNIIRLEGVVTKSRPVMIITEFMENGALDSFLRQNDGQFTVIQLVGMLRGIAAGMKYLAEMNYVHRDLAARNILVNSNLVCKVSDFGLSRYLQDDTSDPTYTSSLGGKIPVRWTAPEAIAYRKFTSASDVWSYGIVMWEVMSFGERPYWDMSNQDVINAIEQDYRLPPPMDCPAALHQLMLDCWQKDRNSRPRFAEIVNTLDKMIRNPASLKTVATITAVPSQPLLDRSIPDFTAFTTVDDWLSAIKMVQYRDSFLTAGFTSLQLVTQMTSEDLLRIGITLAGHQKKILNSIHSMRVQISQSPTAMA

[2] = target: T2, Ephrin type-B receptor 2 (Homo sapiens) (UniProt P29323); details: at 1 µM
T2 sequence (whole entry): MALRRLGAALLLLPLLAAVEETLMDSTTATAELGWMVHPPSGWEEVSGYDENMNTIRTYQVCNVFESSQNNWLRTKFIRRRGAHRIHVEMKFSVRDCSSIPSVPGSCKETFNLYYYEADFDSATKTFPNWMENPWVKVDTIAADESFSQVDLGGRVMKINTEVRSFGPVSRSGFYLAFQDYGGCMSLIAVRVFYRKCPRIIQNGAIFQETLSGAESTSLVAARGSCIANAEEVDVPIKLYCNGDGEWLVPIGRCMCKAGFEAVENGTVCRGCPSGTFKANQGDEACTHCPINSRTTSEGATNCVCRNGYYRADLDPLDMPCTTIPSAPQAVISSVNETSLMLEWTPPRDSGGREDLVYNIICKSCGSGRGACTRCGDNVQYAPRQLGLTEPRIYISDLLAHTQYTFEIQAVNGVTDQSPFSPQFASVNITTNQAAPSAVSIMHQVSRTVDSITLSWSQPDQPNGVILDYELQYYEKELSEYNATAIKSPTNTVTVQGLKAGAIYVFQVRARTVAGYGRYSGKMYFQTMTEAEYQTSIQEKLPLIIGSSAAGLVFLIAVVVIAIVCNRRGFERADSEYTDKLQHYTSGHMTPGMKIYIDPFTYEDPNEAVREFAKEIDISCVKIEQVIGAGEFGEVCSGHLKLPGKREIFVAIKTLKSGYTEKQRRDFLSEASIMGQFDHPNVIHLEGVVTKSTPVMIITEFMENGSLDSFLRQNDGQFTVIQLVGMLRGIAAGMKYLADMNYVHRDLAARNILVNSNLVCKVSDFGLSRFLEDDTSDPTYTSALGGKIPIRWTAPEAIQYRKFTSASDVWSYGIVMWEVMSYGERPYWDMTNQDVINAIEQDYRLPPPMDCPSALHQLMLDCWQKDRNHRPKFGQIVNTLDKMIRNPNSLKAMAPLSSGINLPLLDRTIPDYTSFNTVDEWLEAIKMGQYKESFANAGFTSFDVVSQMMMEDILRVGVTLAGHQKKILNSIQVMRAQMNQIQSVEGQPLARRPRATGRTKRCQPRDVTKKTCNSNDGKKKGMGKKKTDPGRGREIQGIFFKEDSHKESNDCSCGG

[3] = target: T2, Ephrin type-B receptor 2 (Homo sapiens); details: at 10 µM
[4] = target: T3, Ephrin type-B receptor 3 (Homo sapiens) (UniProt P54753); details: at 1 µM
T3 sequence (whole entry): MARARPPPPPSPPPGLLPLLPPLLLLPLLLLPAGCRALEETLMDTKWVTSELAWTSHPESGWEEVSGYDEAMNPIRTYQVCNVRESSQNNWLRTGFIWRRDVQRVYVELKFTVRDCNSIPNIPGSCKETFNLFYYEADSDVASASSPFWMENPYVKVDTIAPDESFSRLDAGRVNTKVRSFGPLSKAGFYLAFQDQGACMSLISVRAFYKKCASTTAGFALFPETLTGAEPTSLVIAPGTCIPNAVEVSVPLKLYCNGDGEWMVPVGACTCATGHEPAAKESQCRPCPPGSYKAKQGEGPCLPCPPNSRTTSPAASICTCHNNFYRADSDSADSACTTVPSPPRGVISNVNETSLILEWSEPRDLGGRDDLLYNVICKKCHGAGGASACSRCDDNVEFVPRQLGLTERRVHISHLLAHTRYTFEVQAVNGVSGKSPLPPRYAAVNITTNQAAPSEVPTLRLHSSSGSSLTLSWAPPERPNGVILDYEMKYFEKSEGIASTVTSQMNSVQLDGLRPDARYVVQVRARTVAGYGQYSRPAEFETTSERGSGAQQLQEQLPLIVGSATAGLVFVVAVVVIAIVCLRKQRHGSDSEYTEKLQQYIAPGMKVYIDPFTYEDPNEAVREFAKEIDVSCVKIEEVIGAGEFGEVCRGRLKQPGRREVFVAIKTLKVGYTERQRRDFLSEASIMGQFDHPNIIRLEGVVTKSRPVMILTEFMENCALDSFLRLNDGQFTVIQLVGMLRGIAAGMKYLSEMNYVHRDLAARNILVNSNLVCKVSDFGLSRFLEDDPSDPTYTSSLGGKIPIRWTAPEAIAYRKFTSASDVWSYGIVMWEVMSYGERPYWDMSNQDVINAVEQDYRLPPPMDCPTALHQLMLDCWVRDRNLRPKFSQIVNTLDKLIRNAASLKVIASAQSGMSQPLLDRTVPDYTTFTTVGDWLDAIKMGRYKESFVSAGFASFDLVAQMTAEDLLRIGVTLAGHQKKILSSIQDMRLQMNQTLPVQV

[5] = target: T3, Ephrin type-B receptor 3 (Homo sapiens); details: at 10 µM
[6] = target: T4, Ephrin type-B receptor 4 (Homo sapiens) (UniProt P54760); details: at 1 µM
T4 sequence (whole entry): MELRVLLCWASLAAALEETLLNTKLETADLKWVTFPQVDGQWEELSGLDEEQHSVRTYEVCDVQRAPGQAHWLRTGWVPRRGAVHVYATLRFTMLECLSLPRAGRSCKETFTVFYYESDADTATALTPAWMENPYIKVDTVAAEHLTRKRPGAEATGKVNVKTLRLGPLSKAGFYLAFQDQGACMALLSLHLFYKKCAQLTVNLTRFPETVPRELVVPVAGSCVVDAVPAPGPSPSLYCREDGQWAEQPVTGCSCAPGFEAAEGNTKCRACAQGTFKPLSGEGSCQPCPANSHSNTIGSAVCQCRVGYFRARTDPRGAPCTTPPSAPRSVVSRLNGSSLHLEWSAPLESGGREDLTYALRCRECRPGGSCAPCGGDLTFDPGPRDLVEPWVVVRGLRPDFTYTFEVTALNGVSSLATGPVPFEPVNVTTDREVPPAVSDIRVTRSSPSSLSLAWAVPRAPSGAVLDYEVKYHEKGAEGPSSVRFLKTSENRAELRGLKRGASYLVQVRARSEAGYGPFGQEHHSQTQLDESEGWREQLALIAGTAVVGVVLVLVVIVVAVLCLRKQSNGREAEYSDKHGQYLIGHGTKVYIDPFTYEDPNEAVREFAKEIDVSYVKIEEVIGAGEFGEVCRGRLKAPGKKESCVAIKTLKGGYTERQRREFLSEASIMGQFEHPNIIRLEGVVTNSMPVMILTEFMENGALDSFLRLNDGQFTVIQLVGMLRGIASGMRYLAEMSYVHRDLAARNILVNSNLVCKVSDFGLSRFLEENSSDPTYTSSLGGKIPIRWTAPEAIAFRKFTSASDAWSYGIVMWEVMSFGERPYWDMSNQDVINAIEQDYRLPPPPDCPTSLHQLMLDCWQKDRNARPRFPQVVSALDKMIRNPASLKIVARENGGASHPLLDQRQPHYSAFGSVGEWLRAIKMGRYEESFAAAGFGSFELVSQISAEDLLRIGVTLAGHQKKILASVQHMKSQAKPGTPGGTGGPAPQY

[7] = target: T4, Ephrin type-B receptor 4 (Homo sapiens); details: at 10 µM
[8] = target: Receptor tyrosine-protein kinase erbB-4 (Homo sapiens) (UniProt Q15303); details: at 1 µM
[9] = target: Receptor tyrosine-protein kinase erbB-4 (Homo sapiens) (UniProt Q15303); details: at 10 µM
[10] = target: Focal adhesion kinase 1 (Homo sapiens) (UniProt Q05397); details: at 1 µM
Chain of Focal adhesion kinase 1 (Homo sapiens) (Q05397 2-1052 limits assumed): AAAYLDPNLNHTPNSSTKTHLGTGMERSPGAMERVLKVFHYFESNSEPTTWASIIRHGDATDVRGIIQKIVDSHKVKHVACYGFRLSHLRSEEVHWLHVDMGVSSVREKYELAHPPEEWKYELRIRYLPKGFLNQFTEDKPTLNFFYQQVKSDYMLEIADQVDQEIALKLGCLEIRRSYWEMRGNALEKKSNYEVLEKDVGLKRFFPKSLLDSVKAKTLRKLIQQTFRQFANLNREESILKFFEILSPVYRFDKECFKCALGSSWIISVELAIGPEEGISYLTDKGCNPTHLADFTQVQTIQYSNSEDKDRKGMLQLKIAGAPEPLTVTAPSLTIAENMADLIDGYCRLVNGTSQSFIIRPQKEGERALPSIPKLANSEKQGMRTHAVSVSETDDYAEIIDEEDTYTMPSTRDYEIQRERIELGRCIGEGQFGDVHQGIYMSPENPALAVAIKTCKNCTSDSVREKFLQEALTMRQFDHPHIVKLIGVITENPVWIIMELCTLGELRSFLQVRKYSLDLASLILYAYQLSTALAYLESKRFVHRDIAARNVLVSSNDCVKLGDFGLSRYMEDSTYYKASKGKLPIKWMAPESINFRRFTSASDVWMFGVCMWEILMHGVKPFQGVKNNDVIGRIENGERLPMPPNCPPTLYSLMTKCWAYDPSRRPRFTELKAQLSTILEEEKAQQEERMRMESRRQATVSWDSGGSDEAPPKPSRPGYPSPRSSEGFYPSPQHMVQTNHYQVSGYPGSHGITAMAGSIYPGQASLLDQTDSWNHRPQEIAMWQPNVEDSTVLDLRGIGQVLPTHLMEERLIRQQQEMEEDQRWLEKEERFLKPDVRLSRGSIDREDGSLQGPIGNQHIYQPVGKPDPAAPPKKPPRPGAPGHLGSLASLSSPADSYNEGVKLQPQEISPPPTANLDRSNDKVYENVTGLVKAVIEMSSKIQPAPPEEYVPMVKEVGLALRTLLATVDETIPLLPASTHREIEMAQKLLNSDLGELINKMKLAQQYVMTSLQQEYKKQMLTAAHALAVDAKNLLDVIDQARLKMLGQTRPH

Chain of Receptor tyrosine-protein kinase erbB-4 (Homo sapiens) (Q15303 whole entry): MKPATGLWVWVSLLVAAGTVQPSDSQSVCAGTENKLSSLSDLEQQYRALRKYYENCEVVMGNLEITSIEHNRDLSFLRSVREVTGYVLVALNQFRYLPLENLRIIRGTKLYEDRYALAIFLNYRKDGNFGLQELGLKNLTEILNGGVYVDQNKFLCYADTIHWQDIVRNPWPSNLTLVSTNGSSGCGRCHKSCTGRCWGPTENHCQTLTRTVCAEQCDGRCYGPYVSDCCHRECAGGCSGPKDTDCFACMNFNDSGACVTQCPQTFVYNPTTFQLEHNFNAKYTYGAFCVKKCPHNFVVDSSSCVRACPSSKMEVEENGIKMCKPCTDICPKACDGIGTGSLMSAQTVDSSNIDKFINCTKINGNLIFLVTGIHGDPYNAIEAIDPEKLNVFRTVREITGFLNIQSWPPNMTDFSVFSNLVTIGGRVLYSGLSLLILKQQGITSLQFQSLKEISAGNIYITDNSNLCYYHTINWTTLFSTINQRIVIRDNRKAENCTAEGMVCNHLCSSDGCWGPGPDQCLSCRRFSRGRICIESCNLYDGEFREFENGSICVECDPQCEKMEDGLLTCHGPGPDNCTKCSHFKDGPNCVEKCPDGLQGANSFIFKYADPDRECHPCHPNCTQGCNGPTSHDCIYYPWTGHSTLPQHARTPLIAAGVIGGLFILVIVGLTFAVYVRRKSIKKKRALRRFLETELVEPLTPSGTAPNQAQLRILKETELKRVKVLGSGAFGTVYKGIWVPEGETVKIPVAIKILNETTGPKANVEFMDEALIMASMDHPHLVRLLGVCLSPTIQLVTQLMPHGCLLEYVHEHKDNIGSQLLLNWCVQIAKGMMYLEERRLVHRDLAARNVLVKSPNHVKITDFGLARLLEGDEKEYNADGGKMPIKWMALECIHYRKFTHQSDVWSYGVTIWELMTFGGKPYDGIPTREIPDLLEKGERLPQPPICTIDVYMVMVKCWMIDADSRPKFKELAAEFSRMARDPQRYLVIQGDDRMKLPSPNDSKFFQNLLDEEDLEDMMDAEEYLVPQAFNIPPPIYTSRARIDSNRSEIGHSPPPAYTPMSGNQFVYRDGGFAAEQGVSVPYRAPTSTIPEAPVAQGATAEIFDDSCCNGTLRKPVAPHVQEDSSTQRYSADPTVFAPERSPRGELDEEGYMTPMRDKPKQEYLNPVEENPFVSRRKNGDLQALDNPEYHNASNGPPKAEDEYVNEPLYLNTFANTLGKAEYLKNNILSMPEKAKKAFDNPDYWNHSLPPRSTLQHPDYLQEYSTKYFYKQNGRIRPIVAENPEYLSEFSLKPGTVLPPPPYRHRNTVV

For `O=[N+]([O-])/C=C/c1ccc2c(c1)OCO2`, the residual activity [1] was 116%, the residual activity [2] was 116% and the residual activity [3] was 124%. For the same molecule, the residual activity [4] was 117% (inactive), the residual activity [5] was 111% and the residual activity [6] was 114%. It also gave a residual activity [7] of 127%, a residual activity [8] of 86% and a residual activity [9] of 101%. The residual activity [10] was 141%.
